The nature of the assay: TERT promoter activity modulators, primary screen, cell-based, luciferase reporter, human (AID 1259240). Conditions: A2780 TERT promoter luciferase reporter, 16 h; at 20 µM, fold versus average of vehicle-only wells. On the technique in general: A reporter such as luciferase makes a cellular process visible.

Each structure is given as a SMILES string. Values without a mark were called inactive. Calls of active or inactive are those of the source. Rule as the data show it: active = fold change mostly below about -2 (no sharp cut-off); inactive = mostly above about -1.8.

With `COCCCNc1nc2c(-c3ccccc3)nnn2c2ccccc12`, the fold change was 1.02.
Still for that read-out and setting: in the case of `CCOC(=O)Cn1c(=O)oc2cc(S(=O)(=O)N3CCCC3)ccc21` it was -1.16; in that of `COc1cccc(N=c2oc3c(OC)cccc3cc2S(=O)(=O)c2ccccc2)c1`, -1.92; in that of `COc1cc(C(=O)Nc2ccc3oc(-c4ccncc4)nc3c2)cc(OC)c1OC`, -1.49.
On the same count and under the same terms, in the case of `COc1ccccc1-c1nc2s/c(=C3\C(=O)N(CC(=O)O)c4ccccc43)c(=O)n2n1` it was 1.16; in that of `CCOC(=O)CSc1nc(SCC(=O)OCC)c2c3c([nH]c2n1)CCCC3`, 1.35; in that of `Cc1cc(=O)oc2c1c(C)nn2-c1ccc(C(=O)O)cc1`, -2.62 (active).
On the same count and under the same terms, as for `CN(Cc1ccccc1)C(=O)C1CCCN(S(=O)(=O)c2ccc3c(c2)oc(=O)n3C)C1` (stereo unspecified), the figure is -1.14.
Turning to `Fc1ccc(-c2nnc3ccc(NCCN4CCOCC4)nn23)cc1`, the fold change was -1.13.
With `Cc1[nH]nc2c1C(c1ccc(O)cc1)NC2=O` (stereo unspecified), the fold change is -1.14.
As for `CN(CC(=O)NCc1cccs1)S(=O)(=O)c1ccc2c(c1)n(C)c(=O)c(=O)n2C`, the fold change was 1.51.
Same read-out and setting: in the case of `O=C(CSc1nc(-c2ccc(F)cc2)cc(C(F)(F)F)n1)NCCCn1ccnc1` it was -1.16.
In the case of `O=S(=O)(Nc1cccc(C(F)(F)F)c1)c1cccc2cccnc12`, the fold change was -1.42.
Regarding `O=c1[nH]c(-c2ccc3nsnc3c2)nc2ccccc12`, the call was inactive.
With `O=C(CSc1nc2sc3c(c2c(=O)[nH]1)CCCC3)N1CCOCC1`, the fold change is -4.39 (active).
Same read-out and setting: as for `C=CCN1C(=O)/C(=c2\sc3nc(-c4ccccc4OC)nn3c2=O)c2cc(Br)ccc21`, the figure is 1.17.

The values above are taken from PubChem BioAssay AID1259240 (Keith Lab, Institute of Cancer Science, University of …, 2017).
